Assay results from PubChem BioAssay (Tox21).
Inconclusive results are not listed. Active and inactive are the calls of the source. Calls follow the shape of the dose curve; as a rule, active = well fitted activation curve with a large enough effect in the repeat runs; inconclusive = weak or mixed curves; inactive = flat fitted curve, though single readings scatter.

Experiment: A CellTox Green Cytotoxicity Assay to monitor cytotoxicity in HepG2 cells - 40 hour (AID 1224879); also: nearly all actives have a fitted effect of over 40% in size
Settings: CellTox Green fluorescence; series mostly up to 76.8 µM; cytotoxicity increase: at the top concentration
Excerpt: National Center for Advancing Translational Sciences [NCATS]
NIH Chemical Genomics Center [NCGC]
U.S. Environmental Protection Agency [EPA]
National Institutes of Environmental Health Sciences [NIEHS]
National Toxicology Program [NTP]
Cell-based models are critical for drug discovery. Determining the natural cytotoxic effects resulting from test compounds is an essential research activity. A CellTox Green Cytotoxicity Assay to monitor cytotoxicity in real time of continues cell culture during 40 hours of the compound treatment was used to screen Tox21 10K library compounds in HepG2 cells. CellTox Green Cytotoxicity Assay is a nonlytic, homogeneous, biofluorescent method to measure cytotoxicity in cell culture after experimental manipulation. The assay system uses a proprietary asymmetric cyanine dye that is excluded from viable cells but preferentially stains the dead cell's DNA. […] Viable cells produce no appreciable increases in fluorescence. Therefore, the fluorescence signal produced by the binding interaction with dead cell DNA is proportional to cytotoxicity.
The mixture of HepG2 cell suspension and reagents were dispensed at 600cells/6 ul/well in 1536-well tissue culture treated black solid bottom plates using a Multidrop dispenser. After the assay plates were incubated at a 37 C/5% CO2 incubator for 5 hours, 23 nL of compounds dissolved in DMSO, positive and negative controls was transferred to the assay plate by a pintool work station. The plates were incubated at 37 C for 40 hours. The fluorescence intensity were measured at 0h, 8h, 16h, 24h, 32h and 40h time points using ViewLux plate reader during compound treatment.
% is scaled to controls: 0 for no effect and ±100 for the full control effect; potency is read from the fitted curve at half-maximal effect.

SMILES | Potency | cytotoxicity increase
Cc1c(-c2ccc(O)cc2)n(Cc2ccc(OCCN3CCCCCC3)cc2)c2ccc(O)cc12 | 8.49 µM (active) | 
C=CC(=O)OCCOCC(CC)(COCCOC(=O)C=C)COCCOC(=O)C=C | 25.6 µM (active) | 
CC[N+](CC)(CC)Cc1ccccc1 |  | 11.7% (inactive)
C=C[C@](C)(O)CC[C@@H]1[C@@]2(C)CCCC(C)(C)[C@@H]2CC[C@@]1(C)O | 49 µM (active) | 
Oc1ccc(-c2ccc(O)cc2)cc1 |  | 10.1% (inactive)
CN(C)c1ccc(N=NS(=O)(=O)O)cc1 |  | -7.18% (inactive)
CC1(C)COCN1 |  | -20.7% (inactive)
CCO[Si](C)(C)OCC |  | -4.95% (inactive)
CCN(CC)CCOC(=O)C1(C2CCCCC2)CCCCC1 | 23.9 µM (active) | 
CCN1CCN(c2cc(-c3ccc(F)cc3)c3c(n2)CCCCCC3)CC1 | 11.7 µM (active) | 
C=C(C)C(=O)OCCC[Si](Cl)(Cl)Cl |  | -16.8% (inactive)
CC(COC(=O)c1ccccc1)OC(=O)c1ccccc1 (stereo not given) |  | -1.94% (inactive)
OCCCCl |  | 0.768% (inactive)
CCN(CC)c1cccc(C)c1 |  | -6.83% (inactive)
CCOCOCC |  | -10.2% (inactive)
CC(=O)OC(OC(C)=O)c1ccc([N+](=O)[O-])o1 | 49.8 µM (active) | 
[O]=[Zr] |  | 0.111% (inactive)
Clc1ccc(C(c2ccccc2Cl)C(Cl)Cl)cc1 (stereo not given) |  | 4.65% [at 35.3 µM] (inactive)
Clc1ccc(C(Cn2ccnc2)OCc2ccsc2Cl)c(Cl)c1 (stereo not given) | 23.9 µM (active) | 
O=C(Nc1ccc(Cl)cc1)Nc1ccc(Cl)c(C(F)(F)F)c1 | 19 µM (active) | 

SMILES | Potency | cytotoxicity increase
CCCCCCCOC(=O)c1ccccc1C(=O)OCCCCCCC |  | -10.7% (inactive)
CC1(C)C(=O)N(Br)C(=O)N1Br |  | -8.59% (inactive)
CCCCCCCC/C=C\CCCCCCCC(=O)NCc1ccc(O)c(OC)c1 |  | 1.98% [at 35.3 µM] (inactive)
C[C@@]12C(=O)OC(=O)[C@]1(C)C1CCC2O1 | 10.7 µM (active) | 
CC(C)=CCCC(C)CCOC(=O)C(C)C (stereo not given) |  | -9.38% (inactive)
O=C1OC(=O)c2cccc3cccc1c23 |  | 9.66% (inactive)
O=C1c2c(O)ccc(O)c2C(=O)c2c(NCCNCCO)ccc(NCCNCCO)c21 |  | -68.8% [at 35.3 µM] (inactive)
CC(=O)C=O |  | 4.08% (inactive)
CC1CCCCC1 |  | -6.71% (inactive)
CCCSS/C(CCO)=C(\C)N(C=O)Cc1cnc(C)nc1N | 26.8 µM (active) | 
CCCCCCCCCCCCN(CCO)CCO | 19.4 µM (active) | 
O=C1NC2CCCCN2C12CCN(CCCN1c3ccccc3CCc3ccc(Cl)cc31)CC2 (stereo not given) | 23.9 µM (active) | 
CO[Si](CCC1CCC2OC2C1)(OC)OC (stereo not given) |  | 5.33% (inactive)
C[n+]1c2cc(N)ccc2cc2ccc(N)cc21 (tested in a mixture with another compound) | 21.3 µM (active) | 
CC(C)(C)c1cc(CCC(=O)NCCCCCCNC(=O)CCc2cc(C(C)(C)C)c(O)c(C(C)(C)C)c2)cc(C(C)(C)C)c1O |  | 3.79% (inactive)
CC1CCCNC1 (stereo not given) |  | 0.847% (inactive)
CCCCCCCC/C=C/CCCOC(C)=O |  | 10.5% (inactive)
CCCCCCCCCCOCC(O)CN (stereo not given) | 15.1 µM (active) | 
Cc1c(C(=O)O)cccc1[N+](=O)[O-] |  | -2.25% (inactive)
CCCCOc1ccc(C(=O)CCN2CCCCC2)cc1 | 19 µM (active) | 
